This is an account of results in the supplement of paper PMC8285479.

The experiment relates to NCI-H1944. The experiment can be described thus: normalised cell viability (NPI; 0 = phenylarsine oxide control, 1 = DMSO control) (fraction of DMSO control); NCI-H1944 is a non-small cell lung cancer line; higher = more viable cells (less compound toxicity). As to conditions: 6 days.
The mark [1] stands for this setting: glucocorticoid arm: hydrocortisone 2.75 uM co-treatment, compound 1 µM.
The mark [2] stands for this setting: glucocorticoid arm: hydrocortisone 2.75 uM co-treatment, compound 5 µM.
Where [3] appears, read: glucocorticoid arm: hydrocortisone 2.75 uM pre-treated 2 days and continued, compound 1 µM.
The mark [4] stands for this setting: glucocorticoid arm: hydrocortisone 2.75 uM pre-treated 2 days and continued, compound 5 µM.
Where [5] appears, read: glucocorticoid arm: vehicle, compound 1 µM.
[6] abbreviates: glucocorticoid arm: vehicle, compound 5 µM.

Where a name gives a salt, the structure may show the parent alone. ± gives the standard deviation of the averaged measurements. Over roughly 1,900 compounds, “normalised cell viability (NPI; 0 = phenylarsine oxide control, 1 = DMSO control)” has its median near 1; the lowest 2% begin near 0.039. This is one part of a sample in which the lowest values are shown more often than they occur.
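Also: CTB read-out in 384-well plates, triplicate wells, NPI normalised per plate against 1 µM phenylarsine oxide (0) and 0.1% DMSO (1) controls.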

Turning to `CCCCC1(C2CCCC2)Cc2cc(OCC(=O)O)c(Cl)c(Cl)c2C1=O` (stereo in doubt) [R(+)-Butylindazone], the normalised cell viability turned out to be 0.9903 ± 0.0064 under setting [1]; 0.958 ± 0.011 under setting [2]; 0.988 ± 0.01 under setting [3]; 0.965 ± 0.028 under setting [4]; 0.983 ± 0.006 under setting [5]; 0.9887 ± 0.004 under setting [6].

In the case of `CCCCCCCCCCCCCCCCCC(=O)OC(CC(=O)O)C[N+](C)(C)C` (racemic) [DL-Stearoylcarnitine chloride], the normalised cell viability by setting is: under setting [1], 0.9967 ± 0.0042; under setting [2], 0.906 ± 0.03; under setting [3], 1.01 ± 0.019; under setting [4], 0.993 ± 0.0017; under setting [5], 1.013 ± 0.0058; under setting [6], 0.99967 ± 0.00058.

With `O=C1NCCc2[nH]c(-c3ccncc3)cc21`, the normalised cell viability reads like this: under setting [1], 1.02 ± 0.015; under setting [2], 0.0894 ± 0.0076; under setting [3], 0.9933 ± 0.0072; under setting [4], 0.145 ± 0.006; under setting [5], 0.916 ± 0.016; under setting [6], 0.0151 ± 0.0021.

On to `Cc1[nH]c(=O)c(C#N)cc1-c1ccncc1` [Milrinone], for which the normalised cell viability reads like this: under setting [1], 0.996 ± 0.013; under setting [2], 1.001 ± 0.0083; under setting [3], 0.998 ± 0.0035; under setting [4], 1.05 ± 0.081; under setting [5], 0.9903 ± 0.009; under setting [6], 0.993 ± 0.015.

Consider `CCC(=O)Nc1cccc(Oc2nc(Nc3ccc(N4CCN(C)CC4)cc3OC)ncc2Cl)c1`, for which the normalised cell viability under setting [1] was determined as 1.07 ± 0.017; the normalised cell viability under setting [2] was found to be 1.11 ± 0.01; the normalised cell viability under setting [3] was 1.057 ± 0.0058; the normalised cell viability under setting [4] was 1.07 ± 0.035; the normalised cell viability under setting [5] came out at 1 ± 0.011; the normalised cell viability under setting [6] was found to be 1.01 ± 0.01.

Turning to `C[C@H](O)[C@H](O)[C@H]1CNc2nc(N)[nH]c(=O)c2N1` [(6R)-5,6,7,8-Tetrahydro-L-biopterin dihydrochloride], the normalised cell viability is 1.02 ± 0.011 under setting [1]; 1.01 ± 0.026 under setting [2]; 0.923 ± 0.18 under setting [3]; 1.001 ± 0.009 under setting [4]; 1.02 ± 0.01 under setting [5]; 1.02 under setting [6].

As to `CNc1ncnc2c1ncn2[C@H]1C[C@H](OP(=O)(O)O)[C@@H](COP(=O)(O)O)O1`, the normalised cell viability runs as follows: under setting [1], 0.991 ± 0.0056; under setting [2], 0.987 ± 0.029; under setting [3], 1 ± 0.016; under setting [4], 0.981 ± 0.027; under setting [5], 0.996 ± 0.0061; under setting [6], 0.9943 ± 0.0047.

In the case of `O=C1NC(=O)/C(=C/c2ccc3nccc(-c4ccncc4)c3c2)S1`, the normalised cell viability runs as follows: under setting [1], 0.697 ± 0.026; under setting [2], 0.836 ± 0.011; under setting [3], 0.73 ± 0.039; under setting [4], 0.848 ± 0.026; under setting [5], 0.886 ± 0.023; under setting [6], 0.932 ± 0.027.

Take `CN1CCc2c(cc(O)c(O)c2Cl)C(c2cccc(Cl)c2)C1` (stereo not drawn): the normalised cell viability is, setting by setting: under setting [1], 1.006 ± 0.0063; under setting [2], 1.03 ± 0.03; under setting [3], 1.01 ± 0.039; under setting [4], 1.017 ± 0.0058; under setting [5], 1; under setting [6], 1.013 ± 0.0058.

For the molecule `CNC(=O)c1nn(C)c2c1C(C)(C)Cc1cnc(Nc3ccc(N4CCN(C)CC4)cc3)nc1-2`, the normalised cell viability was determined as 0.485 ± 0.019 under setting [1]; 0.306 ± 0.002 under setting [2]; 0.549 ± 0.019 under setting [3]; 0.424 ± 0.013 under setting [4]; 0.282 ± 0.0098 under setting [5]; 0.126 ± 0.0072 under setting [6].

As for `CN1CCN(c2ccc(OC(F)(F)F)c(Nc3ncc4c(n3)-c3c(c(C(N)=O)nn3CCO)CC4)c2)CC1`, the normalised cell viability runs as follows: under setting [1], 0.183 ± 0.025; under setting [2], 0.146 ± 0.02; under setting [3], 0.428 ± 0.025; under setting [4], 0.556 ± 0.069; under setting [5], 0.0347 ± 0.0042; under setting [6], 0.0361 ± 0.0086.

On to `OCCn1cc(-c2cnc3nnn(Cc4ccc5ncccc5c4)c3n2)cn1`, for which the normalised cell viability runs as follows: under setting [1], 1 ± 0.01; under setting [2], 1.02 ± 0.026; under setting [3], 1.02 ± 0.015; under setting [4], 1.02 ± 0.052; under setting [5], 1.01 ± 0.011; under setting [6], 1.02 ± 0.015.

`Cc1c(NC(=O)c2ccc(C(C)(C)C)cc2)cccc1-c1cn(C)c(=O)c(Nc2ccc(C(=O)N3CCOCC3)cc2)n1`: the normalised cell viability was found to be 1.017 ± 0.0058 under setting [1]; 1.03 ± 0.032 under setting [2]; 1.007 ± 0.0058 under setting [3]; 0.987 ± 0.022 under setting [4]; 1 ± 0.0087 under setting [5]; 1.006 ± 0.0063 under setting [6].

As to `CN1C2CCC1CC(NC(=O)c1nn(C)c3ccccc13)C2` (stereo not drawn) [LY-278,584 maleate], the normalised cell viability is, setting by setting: under setting [1], 0.9863 ± 0.0067; under setting [2], 0.977 ± 0.033; under setting [3], 0.9957 ± 0.0075; under setting [4], 1.03 ± 0.085; under setting [5], 0.9753 ± 0.0051; under setting [6], 0.9783 ± 0.0091.

Take `CC(C)NCC(O)COc1ccc(CC(N)=O)cc1` (racemic) [(±)-Atenolol]: the normalised cell viability turned out to be 0.987 ± 0.007 under setting [1]; 1.001 ± 0.0085 under setting [2]; 1.003 ± 0.0064 under setting [3]; 1.02 ± 0.021 under setting [4]; 1.005 ± 0.0092 under setting [5]; 1.01 under setting [6].

On to `NC(C(=O)O)C(O)C(=O)O` (racemic) [DL-threo-beta-hydroxyaspartic acid], for which the normalised cell viability turned out to be 1.01 ± 0.011 under setting [1]; 1.01 ± 0.028 under setting [2]; 1.01 ± 0.022 under setting [3]; 1.01 ± 0.018 under setting [4]; 1.003 ± 0.0061 under setting [5]; 1.001 ± 0.0081 under setting [6].

As to `CCCN(CCc1ccccc1)C1CCc2c(O)cccc2C1` (racemic) [(±)-PPHT hydrochloride], the normalised cell viability under setting [1] is 0.986 ± 0.011; the normalised cell viability under setting [2] amounted to 0.969 ± 0.03; the normalised cell viability under setting [3] came to 1.05 ± 0.078; the normalised cell viability under setting [4] was 0.966 ± 0.02; the normalised cell viability under setting [5] was determined as 1.007 ± 0.0058; the normalised cell viability under setting [6] turned out to be 1.003 ± 0.0058.

With `Cl.N[C@@H](CCC(=O)O)C(=O)O` [L-Glutamic acid hydrochloride], the normalised cell viability under setting [1] stood at 1.013 ± 0.0058; the normalised cell viability under setting [2] came out at 1 ± 0.029; the normalised cell viability under setting [3] is 1.013 ± 0.0058; the normalised cell viability under setting [4] came out at 0.989 ± 0.027; the normalised cell viability under setting [5] turned out to be 1.023 ± 0.0058; the normalised cell viability under setting [6] came to 1.02 ± 0.01.

Turning to `Clc1ccc(C(c2ccc(Cl)cc2)[n+]2ccn(CC(OCc3ccc(Cl)cc3Cl)c3ccc(Cl)cc3Cl)c2)cc1` (stereo not drawn) [Calmidazolium chloride], the normalised cell viability under setting [1] worked out at 0.974 ± 0.035; the normalised cell viability under setting [2] stood at 0.00138 ± 0.00076; the normalised cell viability under setting [3] was 0.993 ± 0.012; the normalised cell viability under setting [4] was -0.000224 ± 0.0015; the normalised cell viability under setting [5] turned out to be 1.002 ± 0.0072; the normalised cell viability under setting [6] amounted to 0.00119 ± 0.00017.

Turning to `CN(CC[C@@H](Oc1ccc(C(F)(F)F)cc1)c1ccccc1)CC(=O)[O-].[Li+]`, the normalised cell viability runs as follows: under setting [1], 0.992 ± 0.0046; under setting [2], 0.989 ± 0.011; under setting [3], 0.99 ± 0.014; under setting [4], 0.998 ± 0.018; under setting [5], 0.979 ± 0.016; under setting [6], 0.9777 ± 0.0035.

With `NCCC[C@](N)(C(=O)O)C(F)F` (racemic) [DL-alpha-Difluoromethylornithine hydrochloride], the normalised cell viability is, setting by setting: under setting [1], 0.9853 ± 0.0063; under setting [2], 0.923 ± 0.021; under setting [3], 0.9873 ± 0.0064; under setting [4], 0.932 ± 0.011; under setting [5], 0.9863 ± 0.0055; under setting [6], 0.9817 ± 0.0032.

`O=C(CCCN1C(=O)c2cccc3cccc(c23)C1=O)NO` [Nullscript]: the normalised cell viability is, setting by setting: under setting [1], 0.981 ± 0.011; under setting [2], 0.961 ± 0.029; under setting [3], 1 ± 0.012; under setting [4], 0.987 ± 0.018; under setting [5], 1 ± 0.0082; under setting [6], 1.01 ± 0.014.

On to `c1cc(CN2CCCNCCNCCCNCC2)ccc1CN1CCCNCCNCCCNCC1` [Plerixafor], for which the normalised cell viability amounted to 1 ± 0.018 under setting [1]; 1 ± 0.017 under setting [2]; 1.01 ± 0.011 under setting [3]; 0.996 ± 0.016 under setting [4]; 1.006 ± 0.0063 under setting [5]; 1.01 ± 0.013 under setting [6].
